Assay results reported in PubChem BioAssay (NCI).
About 83,000 compounds went through this panel and 20% of them were active in at least one assay; those are over-represented in the sample as a whole.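 The test compound was applied at a single concentration to cells in 96-well plates for 48 hours, and percent growth was recorded.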 Unmarked numbers belong to inactive results. The source made the active and inactive calls. Rule for the calls: active = growth percent below 10; inactive = the rest.

Assays:
Assay in all cases: NCI-60 one-dose screen, 48 h (100 = growth as untreated, 0 = no growth, -100 = all killed)
Conditions in all cases: 10 µM unless noted
DU-145 prostate = tested on: DU-145 prostate
K-562 leukemia = tested on: K-562 leukemia
MALME-3M melanoma = tested on: MALME-3M melanoma
MDA-MB-231 breast = tested on: MDA-MB-231 breast
RXF 393 renal = tested on: RXF 393 renal
SF-268 CNS = tested on: SF-268 CNS
SF-295 CNS = tested on: SF-295 CNS
SF-539 CNS = tested on: SF-539 CNS
UACC-257 melanoma = tested on: UACC-257 melanoma
M14 melanoma = tested on: M14 melanoma
HCT-15 colon = tested on: HCT-15 colon
HT29 colon = tested on: HT29 colon
SNB-75 CNS = tested on: SNB-75 CNS
SNB-19 CNS = tested on: SNB-19 CNS
U251 CNS = tested on: U251 CNS
PC-3 prostate = tested on: PC-3 prostate
SK-MEL-5 melanoma = tested on: SK-MEL-5 melanoma
UACC-62 melanoma = tested on: UACC-62 melanoma
LOX IMVI melanoma = tested on: LOX IMVI melanoma
SK-MEL-28 melanoma = tested on: SK-MEL-28 melanoma

Compound | growth (DU-145 prostate) | growth (K-562 leukemia) | growth (MALME-3M melanoma) | growth (MDA-MB-231 breast) | growth (RXF 393 renal) | growth (SF-268 CNS) | growth (SF-295 CNS) | growth (SF-539 CNS) | growth (UACC-257 melanoma) | growth (M14 melanoma) | growth (HCT-15 colon) | growth (HT29 colon) | growth (SNB-75 CNS) | growth (SNB-19 CNS) | growth (U251 CNS) | growth (PC-3 prostate) | growth (SK-MEL-5 melanoma) | growth (UACC-62 melanoma) | growth (LOX IMVI melanoma) | growth (SK-MEL-28 melanoma)
O=C1NC(=S)S/C1=C\N1N=C(c2ccc(Cl)cc2)CC1c1ccc(F)cc1 (stereo not given) | 98.5% | 59.8% | 83.7% | 80.9% | 73.8% | 85.9% | 92.4% | 89.5% | 107% | 87.7% | 78.5% | 85.5% | 76.1% | 81.7% | 68.7% | 81.6% | 77.8% | 73.6% | 80.6% | 103%
CN1CCN(C(=O)[C@@]2(C)CC[C@]3(C)CC[C@]4(C)C(=CC[C@@H]5[C@@]6(C)C/C(=C/c7ccncc7)C(=O)C(C)(C)[C@@H]6CC[C@]54C)[C@@H]3C2)CC1 | 76.1% | 7.71% (active) | 42.3% | 69.4% | 46.3% | 67.9% | 63.6% | 57.7% | 40.8% | 49.8% | 30.2% | 10.9% | 62.7% | 62.7% | 32.6% | 23.8% | 39.3% | 37.8% | 28.5% | 48.7%
C=CC(=O)Nc1cccc(C)c1Nc1cc(-c2cccnc2Cc2c(C)c(OC)cc(OC)c2C)ncn1 | 11.4% | -11.1% (active) | 66.1% | 21.4% | -0.169% (active) | 6.81% (active) | 43% | 3.02% (active) | 21.4% | 53.4% | 42.3% | 5.04% (active) | 23.9% | 23.3% | -16.1% (active) | 8.05% (active) | 57.9% | 38% | 13.9% | 44.3%
CC(C)(C)Nc1c(-c2c3ccccc3cc3ccccc23)nc2ccccn12 | 92.7% | 42% | 80.6% | 80.7% | 82.4% | 82.9% | 69.7% | 78.2% | 75.5% | 70.3% | 79.7% | 55.3% | 64% | 74.1% | 68.2% | 37.9% | 84% | 50.6% | 85.9% | 82.2%
Cl.Fc1c[c-]c(-c2ccccn2)c(F)c1.[Pt].c1ccc(P(c2ccccc2)C([PH+](c2ccccc2)c2ccccc2)[PH+](c2ccccc2)c2ccccc2)cc1 | 26.1% | 13.6% | -12.9% (active) | -16% (active) | 13.3% | 26.4% | 5.14% (active) | 9.54% (active) | 6.42% (active) | 18.7% | 56.1% | 11.8% | 7.77% (active) | 27.1% | 16.4% | 7.49% (active) | -91% (active) | 23.2% | 11.7% | 34.4%
CN(C)CCOC(=O)Nc1ccc(Cl)cc1 | 110% | 90.5% | 114% | 93.8% | 118% | 105% | 103% | 102% | 101% | 90.5% | 108% | 82.7% | 96.3% | 106% | 101% | 65.4% | 99% | 97.2% | 101% | 115%
CC(=O)c1cc2c(o1)C(=O)c1ccccc1C2=O | -97.8% (active) | -24.9% (active) | -97.9% (active) | -21.5% (active) | -93.8% (active) | -62.6% (active) | -93.4% (active) | -98.5% (active) | -88.5% (active) | -88.4% (active) | -77% (active) | -18.3% (active) | -98.5% (active) | -90.8% (active) | -81.2% (active) | -10.4% (active) | -96.3% (active) | -82.7% (active) | -59.3% (active) | -70.8% (active)
N#Cc1c(NC(=O)c2ccc(Br)cc2)sc2c1CCCC2 | 33.3% | 15.9% | 49.2% | 44.9% | 13.7% | 61.7% | 21.7% | 10.5% | 66.1% | 17.3% | 22.2% | 15.8% | 13.6% | 38.5% | 31.2% | 28.9% | 9.6% (active) | 29.1% | 38.7% | 59%
c1ccc2c(c1)ncn2-c1nc2ccccc2n2c1nc1ccccc12 | 89% | 82.9% | 128% | 80.7% | 88.8% | 94.3% | 90.2% | 79.8% | 104% | 91.1% | 43.1% | 40.9% | 81.3% | 86.8% | 87.6% | 72.4% | 55.8% | 77.3% | 79.1% | 107%
NS(=O)(=O)Oc1ccc(-c2sc3cc(O)ccc3c2C(=O)c2ccc(OCCN3CCCCC3)cc2)cc1 | 51.2% | 14.1% | 63.7% | 72% | 66.8% | 68.4% | 48.1% | 62.8% | -44.2% (active) | -17% (active) | 36.2% | 0.722% (active) | 39.6% | 78.2% | 21.9% | 69.9% | 46.2% | -47.2% (active) | 34.4% | 23.6%
CCNCCNc1cc(-c2ccc(F)cc2)c(C#N)c2nc3ccccc3n12 | 46.4% | -19.1% (active) | -60.1% (active) | 17.9% | 29.7% | 53.8% | 38.5% | -88.4% (active) | -76.8% (active) | -64.1% (active) | 23.8% | 16.6% | 48.4% | 79.3% | 17.1% | 42.1% | -62.9% (active) | 12.7% | -77.4% (active) | -91% (active)
NS(=O)(=O)Oc1ccc(NC(=O)C23CC4CC(CC(C4)C2)C3)cc1Cl | 99.8% | 94.6% | 97.6% | 90.5% | 111% | 88.1% | 101% | 87.3% | 90.2% | 97.3% | 101% | 103% | 84.3% | 90.9% | 96% | 94.5% | 91.1% | 86.8% | 82.9% | 104%
CN1C(=O)CCC(N2C(=O)c3cccc(NCCOCCOCCNC(=O)c4cc5c(o4)C(=O)c4ccccc4C5=O)c3C2=O)C1=O (stereo not given) | -95.3% (active) | 10.5% | -97.4% (active) | -3.68% (active) | -34.6% (active) | -0.714% (active) | -88.1% (active) | -80.4% (active) | -85.1% (active) | -67.2% (active) | -79% (active) | 0.328% (active) | -98.2% (active) | 1.34% (active) | -5.25% (active) | 7.64% (active) | -97% (active) | -91% (active) | -53.6% (active) | -19.9% (active)
CCCCN1CCN(c2ccc3nc(-c4ccc5nc(-c6ccc(OCC)c(OCC)c6)[nH]c5c4)[nH]c3c2)CC1 | -86.2% (active) | -37.1% (active) | 9.35% (active) | -81.2% (active) | -96.3% (active) | 51.6% | -67.8% (active) | -93.7% (active) | 29% | -28% (active) | -30.4% (active) | -20.8% (active) | 24.1% | -28.8% (active) | -61.4% (active) | -49.1% (active) | 8.19% (active) | 17.7% | -81.9% (active) | 45.8%
